Screening results deposited in PubChem by Paczesny and Yang Labs, IUPUI and University of Michigan.
ST2 inh: blocks human ST2 binding to IL-33; Q01638; AlphaLISA ST2-Fc/biotin-IL-33 interaction, 1 h; inhibition, % for hits at 17 µM; 2.3% of 78,000 active; in the data active means inhibition above about 30%
Target sequence (Q01638 whole entry, looked up): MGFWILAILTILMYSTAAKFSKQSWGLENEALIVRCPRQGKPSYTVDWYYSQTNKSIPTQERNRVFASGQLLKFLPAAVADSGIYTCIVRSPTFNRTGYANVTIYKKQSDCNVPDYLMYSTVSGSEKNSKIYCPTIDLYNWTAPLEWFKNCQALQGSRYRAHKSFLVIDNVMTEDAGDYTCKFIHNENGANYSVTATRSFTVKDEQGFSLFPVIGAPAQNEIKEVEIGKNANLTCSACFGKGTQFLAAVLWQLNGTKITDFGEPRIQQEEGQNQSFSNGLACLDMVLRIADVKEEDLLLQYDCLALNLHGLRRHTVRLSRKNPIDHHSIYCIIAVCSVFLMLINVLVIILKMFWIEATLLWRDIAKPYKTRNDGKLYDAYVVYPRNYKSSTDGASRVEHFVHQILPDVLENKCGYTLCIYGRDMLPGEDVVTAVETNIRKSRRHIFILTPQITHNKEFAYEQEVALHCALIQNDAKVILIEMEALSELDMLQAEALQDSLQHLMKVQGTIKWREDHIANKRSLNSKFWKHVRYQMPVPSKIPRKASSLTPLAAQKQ
Each line names hits and unclear results; the compound was inactive in the other large screens. The sample as a whole holds a higher share of hits than the screen did.

O=C1CC(c2ccccc2)CC2=C1C(c1cc(Br)ccc1F)Nc1ccccc1N2 (configuration not stated)	none
Cc1cc(C(=O)N2CCc3c(cc(-c4ccncc4)c(=O)n3CCN3CCCCC3)C2)nn1C	none
CCOC(=O)Nc1ccc(C(C)CC)cc1 (configuration not stated)	none
CCc1ccc(S(=O)(=O)N=C2C=CC(=O)c3ccccc32)cc1	ST2 inh 49%
Cc1cccnc1CN(C)Cc1nc(C(C)C)cs1	none
O=C1CCCC2=C1C(c1cccc(F)c1)c1c(nc(SCc3ccccc3F)[nH]c1=O)N2 (configuration not stated)	none
NC1=NCCN1c1ccccc1	none
CC(C)(C)c1ccc(S(=O)(=O)N=C2C=CC(=O)c3ccccc32)cc1	ST2 inh 44%
Cc1cccc(=O)n1CCC(=O)N1CCC2(CC1)c1ccccc1[C@@H](N)[C@@H]2O	none
CCOc1ccc(NC(=O)c2cc(OC)cc(OC)c2)c([N+](=O)[O-])c1	none
COc1ccc(C2=C/C(=C/c3ccc4c(c3)OCO4)C(=O)O2)c(OC)c1	none
COc1ccc(OC)c(NC(=O)CN(c2cccc(Cl)c2Cl)S(C)(=O)=O)c1	none
COc1ccccc1N=C1C(=O)Nc2ccccc21	none
COc1ccc(/C=C2\SC(N3CCCCC3)=NC2=O)cc1OC	none
Nc1ccc(C(=O)Nc2ccc(-c3nc4ccc(NC(=O)c5ccc(N)cc5)cc4[nH]3)cc2)cc1	ST2 inh 30%
Cc1c(C=O)c2ccccc2n1CC(=O)N1CCCc2ccccc21	none
N#CSCCCCOc1ccccc1Cl	none
CCCNC(=O)C1CCN(c2ccc(-c3ccc(Br)s3)nn2)CC1	none
COc1cc2c(cc1OC)C(C(=O)Nc1ccccc1F)C(c1cccs1)N(C)C2=O (configuration not stated)	none
COc1cc(OC)c(C=C2C(=O)OC3(CCCCC3)OC2=O)cc1Br	none
O=C(Nc1nnc(C2CCCCC2)s1)c1ccc2ccccc2c1	none
Cc1c(Cl)c(C)c([N+](=O)[O-])c(O)c1C=Nc1ccc(F)cc1	none
CCOc1ccc(S(=O)(=O)N(CC(=O)Nc2cccc(OC)c2)c2ccccc2)cc1	none
CCC(NC(=O)Cc1ccccc1)C(=O)O (configuration not stated)	none
Clc1ncnc2c1C(c1ccccc1)c1c(Cl)ncnc1O2	none
CCn1ccnc1C(O)(c1ccccc1)c1nccn1CC	none
COCCN1C(=O)N(C(C)C)C(=O)C12CCN(Cc1c(F)cccc1Cl)CC2	none
COc1ccc(/C=C(\C)c2nc(C)c(-c3ccccc3)c(=O)[nH]2)cc1	none
Cc1ccc(C2C(C#N)=C(N)SC(N)=C2C#N)o1	ST2 inh 32%
CCOc1ccccc1NC(=O)c1cc2cc3ccc(OC)cc3nc2o1	none
CCOC(CNC(=O)c1sc2nc(C)nc(N3CCOCC3)c2c1C)OCC	none
Cc1cccc(-c2cn[nH]c2C2CCN(C(=O)c3ncc[nH]3)CC2)c1	none
Cc1nnsc1CN(C)C(=O)[C@H](N)Cc1c[nH]c2ccccc12	none
O=C(/C=C/c1ccc(O)c2c1C(C(=O)O)C(c1ccc(O)c(O)c1)O2)OC(Cc1ccc(O)c(O)c1)C(=O)O (configuration not stated)	none
Cc1nc(Cl)c(C(=O)NC(=O)NCCC(C)C)c(C)c1[N+](=O)[O-]	none
[O-][n+]1cccc2c(Br)cc(Br)c(O)c21	ST2 inh 30%
CCOc1ccc(-c2nc3s/c(=C\c4cccs4)c(=O)n3n2)cc1	none
CCN(CC)c1ccc(C=Nc2ccc([N+](=O)[O-])cc2OC)c(O)c1	none
N#C/C(=C\c1ccccc1[N+](=O)[O-])c1nc(-c2ccccc2)cs1	ST2 inh 50%
COc1cc([N+](=O)[O-])cc(C=Nc2ncccc2O)c1O	ST2 inh 42%
CC1=C(/C=C/c2ccc(Cl)cc2Cl)C(=O)c2ccccc2C1=O	ST2 inh 37%
Cc1cc(C)cc(NC(=O)CSc2nc3c(c(=O)n2-c2ccc(Cl)cc2)SCC3)c1	none
COc1ccc(CC(=O)Nc2ccc(I)cc2)cc1	none
O=C1C2CC=CCC2C(=O)N1CCc1ccccc1Cl (configuration not stated)	none
CCC(C)Sc1oc(-c2ccco2)nc1S(=O)(=O)c1ccc(F)cc1 (configuration not stated)	none
CCN1CCCC1CNC(=O)C1(O)c2ccccc2NC(=O)N1c1c(F)cccc1F (configuration not stated)	none
CC(=O)N1CCN(c2ccc(NC(=O)c3cccc([N+](=O)[O-])c3C)cc2)CC1	none
CCCCn1c(C)nc2c(sc3nc4c(cc32)COC(C)(C)C4)c1=O	none
CCOC(=O)C1C(=O)C=C(c2cccs2)CC1c1ccc(OC)c(OC)c1 (configuration not stated)	none
COc1ccc(NC(=O)c2c(F)cccc2F)c([N+](=O)[O-])c1	none
Cc1c(N=Cc2cc([N+](=O)[O-])ccc2O)c(=O)n(-c2ccccc2)n1C	none
COc1ccccc1/C=C/C1=NC(=C\c2ccc(Cl)c(Cl)c2)/C(=O)O1	none
CC(C)Cc1cc(C(=O)N2CCCN(C(=O)C3CCCO3)CC2)n(C)n1 (configuration not stated)	none
O=c1[nH]c2ccc(S(=O)(=O)Nc3ccc(C(F)(F)F)cc3)cc2[nH]c1=O	none
CC1=NC(Nc2nc(C)c3ccccc3n2)=NC(C)(C)C1	ST2 inh 36%
COc1ccc(S(=O)(=O)N=C2C=C(Nc3ccccc3)C(=O)c3ccccc32)cc1	ST2 inh 85%
COc1ccccc1C1C(C(=O)Nc2ccccn2)=C(C)NC2=C1C(=O)CC(C)(C)C2 (configuration not stated)	none
CSc1nc(=O)[nH]nc1SCc1ccccc1	none
COc1cccc(/C=C2/C=C(c3cc(OC)ccc3OC)OC2=O)c1	ST2 inh 42%
Clc1ccc(CN2CCC(OCc3cccnc3)CC2)s1	none
CCOc1ccc(-c2cn(-c3ccc(Cl)cc3)c(=O)[nH]2)cc1Cl	none
CCOC(=O)C1(CCOc2ccccc2)CCCN(C(=O)c2ccc(OC)o2)C1 (configuration not stated)	none
Brc1cccc(C2CC(c3ccccc3)Nc3ncnn32)c1 (configuration not stated)	none
Cc1cccc(Cn2c(CNS(=O)(=O)c3ccccc3)nc3cccnc32)c1	none
Cc1cccc(/C=C2\NC(=O)N(Cc3ccc(Cl)cc3)C2=O)c1	none
CCCC1C(C#N)=C(N)Oc2n[nH]c(CC(=O)OC)c21 (configuration not stated)	none
Cn1cc(CN2CC[C@H](c3nnc(-c4ccccc4)o3)C2)c2ccccc21	none
O=C(Nc1ccc(N2CCCC2)cc1)c1cc(Br)ccc1Cl	ST2 inh 34%
COc1ccccc1C1Nc2ccc(C(=O)c3ccccc3)cc2NC2=C1C(=O)CC(C)(C)C2 (configuration not stated)	ST2 inh 31%
Cn1cc(CC(=O)N2CCC3(CC2)OCCO3)c2ccccc21	none
COc1ccc(C(=O)N2N=C(c3cccc(Br)c3)CC2(O)C(F)(F)F)cc1 (configuration not stated)	none
O=C(O)CCC(=O)N1CCc2cc(S(=O)(=O)N3CCN(c4ccccc4)CC3)ccc21	none
CCN(Cc1noc(C2CC2)n1)C(=O)c1ncoc1C1CC1	none
Cc1ccc(C)c(NS(=O)(=O)c2cccc3c2C(=O)c2ccccc2C3=O)c1	ST2 inh 54.0%
